Source: PubChem BioAssay
Activity calls are given as the source filed them.

Assays:
Albumin (Bos taurus) = Albumin (Bos taurus) (UniProt P02769); assay: bovine serum albumin binders on microarray, profiling panel, artefact control for SMM control protein annotation, biochemical, small-molecule microarray, Alexa647 label, 635/667 nm fluorescence (AID 1118); conditions: BSA-A647 binding, fluorescence 635 nm, higher = more signal;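 further: score merges 667 nm emission intensity and signal-to-noise per printed compound spot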
Sequence of Albumin (Bos taurus) (P02769 whole entry, looked up): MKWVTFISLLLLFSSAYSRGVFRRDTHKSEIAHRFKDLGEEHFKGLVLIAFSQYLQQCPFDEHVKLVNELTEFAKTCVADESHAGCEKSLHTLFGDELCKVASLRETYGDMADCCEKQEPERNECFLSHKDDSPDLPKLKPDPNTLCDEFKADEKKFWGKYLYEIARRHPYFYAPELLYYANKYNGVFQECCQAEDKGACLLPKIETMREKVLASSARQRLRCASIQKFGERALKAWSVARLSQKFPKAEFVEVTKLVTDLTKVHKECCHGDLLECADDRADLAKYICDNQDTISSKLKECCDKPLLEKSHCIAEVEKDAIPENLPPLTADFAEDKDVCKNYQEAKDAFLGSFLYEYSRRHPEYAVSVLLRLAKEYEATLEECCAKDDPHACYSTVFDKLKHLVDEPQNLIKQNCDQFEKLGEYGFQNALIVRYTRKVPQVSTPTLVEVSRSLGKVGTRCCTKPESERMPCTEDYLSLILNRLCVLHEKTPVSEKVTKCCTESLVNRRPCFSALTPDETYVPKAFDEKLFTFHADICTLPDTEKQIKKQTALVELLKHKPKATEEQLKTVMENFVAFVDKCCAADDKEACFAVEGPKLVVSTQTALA

[1] = small-molecule microarray binders of probe aXIP, primary screen, biochemical, NeuroSMM set, 635/667 nm fluorescence (AID 1119); conditions: higher = more signal, called active from +8 up or from −8 down;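 further: probe is the protein aXip251-270 applied at 1 µg/mL to compound-printed slides; binding of probe to printed compounds measured as 667 nm fluorescence plus signal to noise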
[2] = small-molecule binders of probe aNOTCH3, primary screen, biochemical, small-molecule microarray, 635/667 nm fluorescence (AID 1120); conditions: higher = more signal;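 further: probe is a biotin-tagged antibody raised against NOTCH3 rather than NOTCH3 protein; score merges spot fluorescence near 667 nm with spot signal to noise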
[3] = small-molecule binders of probe aNOTCH2, primary screen, biochemical, small-molecule microarray, 635/667 nm fluorescence (AID 1121); conditions: higher = more signal;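 further: score merges feature fluorescence read at 667 nm with its signal to noise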
[4] = biological target: Carbonic anhydrase 2 (Homo sapiens) (UniProt P00918); assay: CAII small-molecule binders, profiling panel, biochemical, small-molecule microarray, Alexa647-labelled CAII (AID 1122); conditions: CAII-A647 binding fluorescence, higher = more signal
[5] = COS7 lysate on small-molecule microarray, probe aHis, 635 nm (AID 1123); conditions: COS7 cell lysate, fluorescence, higher = more signal;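 further: z-score combines 667nm fluorescence intensity with signal-to-noise per printed compound spot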
[6] = compound binding in COS7 lysate, probe aLAP1, primary screen, cell lysate, small-molecule microarray (AID 1124); conditions: probe aLAP1, fluorescence, higher = more signal;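 further: lysate comes from COS7 cells expressing LAP1 and is applied at 0.3 µg/mL; score merges spot fluorescence near 667 nm with signal-to-noise over triplicate slides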
Sam68 (KHDRBS1) = assay: Sam68 small-molecule binders, primary screen, biochemical, small-molecule microarray, 635 nm fluorescence (AID 1125); conditions: small-molecule microarray binding, higher = more signal;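 further: score merges 667 nm channel intensity with signal to noise over triplicate slides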
[7] = test system: Chordin-like protein 2 (CHRDL2); assay: CHRDL2 small-molecule binders, primary screen, biochemical, small-molecule microarray, 635 nm fluorescence (AID 1126); conditions: small-molecule microarray binding, fluorescence 635 nm; higher = more signal;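 further: printed compound slides probed with Chrdl2 protein at 4 µg/mL for 1 h at 4 C; score merges 667 nm emission intensity with signal to noise over three replicate slides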
[8] = biological target: Concanavalin-A (Canavalia ensiformis) (UniProt P02866); assay: ConA small-molecule binders, primary screen, artefact control for SMM control protein annotation, biochemical, small-molecule microarray, Alexa647 label, 635 nm (AID 1127); conditions: ConA-A647 binding fluorescence, higher = more signal;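 further: z combines 667 nm emission intensity with signal-to-noise across three replicate slides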
Sequence of Concanavalin-A (Canavalia ensiformis) (P02866 whole entry, looked up): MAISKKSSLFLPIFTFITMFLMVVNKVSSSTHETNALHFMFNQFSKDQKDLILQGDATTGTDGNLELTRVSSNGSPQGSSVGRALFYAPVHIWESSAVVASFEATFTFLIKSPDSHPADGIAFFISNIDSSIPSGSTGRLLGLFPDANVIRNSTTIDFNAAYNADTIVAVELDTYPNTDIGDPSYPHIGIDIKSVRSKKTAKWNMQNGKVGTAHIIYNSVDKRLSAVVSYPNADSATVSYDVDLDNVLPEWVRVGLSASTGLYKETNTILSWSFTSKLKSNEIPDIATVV

[9] = anti-His antibody binders, primary screen, artefact control for SMM control protein annotation, biochemical, small-molecule microarray, 635 nm fluorescence (AID 1128); conditions: anti-His Alexa647 antibody binding, higher = more signal;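 further: score merges feature fluorescence with signal-to-noise for each printed compound spot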
[10] = test system: Human papillomavirus type 1a E7 protein (residues 1-88); assay: HPV1a E7 small-molecule binders, primary screen, biochemical, small-molecule microarray, residues 1-88, 635 nm (AID 1129); conditions: small-molecule microarray binding, fluorescence 635 nm; higher = more signal
[11] = biological target: Focal adhesion kinase 1 (Homo sapiens) (UniProt Q05397); assay: small-molecule microarray binders of FAK, primary screen, biochemical, 635/667 nm fluorescence, BSA, DTT (AID 1130); conditions: PTK2 binding, 635 nm fluorescence, higher = more signal;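 further: composite of spot emission at 667 nm and signal to noise over triplicate slides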
Sequence of Focal adhesion kinase 1 (Homo sapiens) (Q05397 whole entry, looked up): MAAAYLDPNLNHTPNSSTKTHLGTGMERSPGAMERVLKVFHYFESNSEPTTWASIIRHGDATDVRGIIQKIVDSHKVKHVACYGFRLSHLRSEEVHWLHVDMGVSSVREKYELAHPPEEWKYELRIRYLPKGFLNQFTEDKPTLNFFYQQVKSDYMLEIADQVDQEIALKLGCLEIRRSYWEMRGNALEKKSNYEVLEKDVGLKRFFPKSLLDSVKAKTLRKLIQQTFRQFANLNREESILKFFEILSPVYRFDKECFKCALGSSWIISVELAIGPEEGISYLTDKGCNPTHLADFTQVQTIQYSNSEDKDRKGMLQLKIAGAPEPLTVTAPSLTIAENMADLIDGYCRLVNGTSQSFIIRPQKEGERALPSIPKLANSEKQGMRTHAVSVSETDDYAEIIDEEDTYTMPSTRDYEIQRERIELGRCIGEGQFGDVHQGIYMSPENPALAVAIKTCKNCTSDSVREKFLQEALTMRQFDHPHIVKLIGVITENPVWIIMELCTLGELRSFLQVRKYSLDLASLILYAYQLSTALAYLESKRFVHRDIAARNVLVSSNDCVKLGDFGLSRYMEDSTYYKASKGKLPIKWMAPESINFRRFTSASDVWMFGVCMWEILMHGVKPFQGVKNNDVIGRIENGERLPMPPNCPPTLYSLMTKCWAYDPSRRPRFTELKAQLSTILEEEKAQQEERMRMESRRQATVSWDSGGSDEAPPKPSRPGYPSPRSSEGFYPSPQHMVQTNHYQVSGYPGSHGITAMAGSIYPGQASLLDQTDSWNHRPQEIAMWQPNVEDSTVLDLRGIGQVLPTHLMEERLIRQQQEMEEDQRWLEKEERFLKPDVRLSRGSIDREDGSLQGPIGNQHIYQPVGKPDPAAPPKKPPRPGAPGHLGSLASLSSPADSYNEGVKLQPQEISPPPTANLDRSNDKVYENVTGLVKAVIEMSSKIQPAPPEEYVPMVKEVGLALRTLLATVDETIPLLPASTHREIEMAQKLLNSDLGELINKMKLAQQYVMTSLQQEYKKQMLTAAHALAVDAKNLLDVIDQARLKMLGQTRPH

[12] = test system: Fibrinogen (Alexa647-labelled); assay: fibrinogen binders on compound microarrays, profiling panel, artefact control for SMM control-protein annotation, biochemical, small-molecule microarray, 635/667 nm fluorescence (AID 1131); conditions: fibrinogen-A647 binding fluorescence, higher = more signal;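 further: z-score merges 667 nm fluorescence with per-spot signal-to-noise over triplicate slides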
[13] = biological target: Follistatin (Homo sapiens) (UniProt P19883); assay: follistatin binders on small-molecule microarrays, primary screen, biochemical, small-molecule microarray, 635/667 nm fluorescence (AID 1132); conditions: FST binding, 635 nm fluorescence, higher = more signal
Sequence of Follistatin (Homo sapiens) (P19883 whole entry, looked up): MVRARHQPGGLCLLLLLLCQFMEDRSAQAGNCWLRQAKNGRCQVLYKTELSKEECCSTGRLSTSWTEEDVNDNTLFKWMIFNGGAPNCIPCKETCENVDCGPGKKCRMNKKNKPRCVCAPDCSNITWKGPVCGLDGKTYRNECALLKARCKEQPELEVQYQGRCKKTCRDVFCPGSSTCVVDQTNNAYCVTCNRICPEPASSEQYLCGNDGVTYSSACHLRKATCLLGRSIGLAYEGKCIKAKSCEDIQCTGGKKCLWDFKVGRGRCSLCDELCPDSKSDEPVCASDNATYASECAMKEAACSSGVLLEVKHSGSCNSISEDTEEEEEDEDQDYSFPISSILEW

[14] = biological target: Fibroblast growth factor 2 (Homo sapiens) (UniProt P09038); assay: FGF2 binders on small-molecule microarrays, primary screen, biochemical, small-molecule microarray, 635/667 nm fluorescence (AID 1133); conditions: small-molecule microarray binding, FGF2, fluorescence 635/667; higher = more signal
Sequence of Fibroblast growth factor 2 (Homo sapiens) (P09038 whole entry, looked up): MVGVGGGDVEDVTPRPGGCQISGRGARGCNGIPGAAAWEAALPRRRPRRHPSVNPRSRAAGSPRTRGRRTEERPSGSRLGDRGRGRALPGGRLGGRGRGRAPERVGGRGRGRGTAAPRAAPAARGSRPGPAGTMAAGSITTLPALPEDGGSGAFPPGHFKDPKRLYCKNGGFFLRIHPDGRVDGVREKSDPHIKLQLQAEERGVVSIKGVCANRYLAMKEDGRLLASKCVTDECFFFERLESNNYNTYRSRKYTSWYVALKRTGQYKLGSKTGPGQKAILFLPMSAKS

[15] = mitochondrial membrane potential change in A549 cells, profiling panel, cell-based, JC-1 fluorescence, basal, 24 h, 100 nL (AID 1138); conditions: higher = more signal;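 further: A549 lung adenocarcinoma cells under basal conditions with no added stimulus; test concentration not given here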
Lefty1 = Lefty1 binders on small-molecule microarrays, primary screen, biochemical, small-molecule microarray, 635/667 nm fluorescence (AID 1139); conditions: small-molecule microarray binding, fluorescence 635/667; higher = more signal
[16] = test system: wheat germ agglutinin (Triticum aestivum), Alexa647-labelled; assay: wheat germ agglutinin binders on compound microarrays, profiling panel, artefact control for SMM control-protein annotation, biochemical, small-molecule microarray, 635/667 nm fluorescence (AID 1140); conditions: WGA-A647 binding, 635 nm fluorescence, higher = more signal;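 further: score merges 667 nm feature emission with signal to noise over triplicate slides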
[17] = biological target: Luciferin 4-monooxygenase (Photinus pyralis) (UniProt P08659); assay: firefly luciferase enzyme inhibitors, primary screen, biochemical, luminescence, purified enzyme, 2006 set (AID 1141); conditions: SteadyGlo luminescence, 30 min, higher = more signal, called active from +8 up or from −8 down;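 further: cell-free assay with purified firefly luciferase at 100 ng per well in PBS; test concentration not given here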
Sequence of Luciferin 4-monooxygenase (Photinus pyralis) (P08659 whole entry, looked up): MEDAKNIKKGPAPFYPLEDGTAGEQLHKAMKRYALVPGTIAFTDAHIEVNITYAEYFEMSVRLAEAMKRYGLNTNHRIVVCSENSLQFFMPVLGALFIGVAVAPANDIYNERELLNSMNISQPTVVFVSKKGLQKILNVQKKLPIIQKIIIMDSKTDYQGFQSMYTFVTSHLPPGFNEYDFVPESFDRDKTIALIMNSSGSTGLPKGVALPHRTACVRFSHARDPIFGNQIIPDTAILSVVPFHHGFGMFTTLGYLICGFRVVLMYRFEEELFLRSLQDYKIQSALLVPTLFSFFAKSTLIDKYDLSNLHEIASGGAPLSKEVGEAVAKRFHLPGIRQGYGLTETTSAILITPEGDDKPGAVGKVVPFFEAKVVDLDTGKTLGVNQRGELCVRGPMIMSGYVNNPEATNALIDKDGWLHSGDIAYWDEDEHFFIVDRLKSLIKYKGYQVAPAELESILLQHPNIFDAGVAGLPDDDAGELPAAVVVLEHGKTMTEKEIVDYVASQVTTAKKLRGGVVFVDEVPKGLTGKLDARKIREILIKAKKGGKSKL

Row | Compound | composite z-score (Albumin (Bos taurus)) | composite Z-score [1] | composite z-score [2] | composite z-score [3] | composite z-score [4] | composite z-score [5] | composite z-score [6] | composite z-score (Sam68 (KHDRBS1)) | composite z-score [7] | composite z-score [8] | composite z-score [9] | composite z-score [10] | composite z-score [11] | composite z-score [12] | composite z-score [13] | composite z-score [14] | z-score [15] | composite z-score (Lefty1) | composite z-score [16] | z-score [17]
1 | O=C(NN=C1C[C@@H](O)[C@@H](O)[C@@H]2[C@@H]3C(=O)N(C[C@@H]4CCCO4)C(=O)[C@@H]3CC[C@@H]12)OCc1ccccc1 | 0.103 | 0.008 (inactive) | -0.0647 | -0.16 | -0.275 | -0.12 | 0.373 | 0.794 | 0.909 | -0.18 | -0.391 | -0.645 | -0.345 | -0.545 | 0.5 | 0.23 | 0.49 | 0.305 | -0.248 | -0.827 (inactive)
2 | COC(=O)[C@H](C)NC(=O)CCC1CC(OC(=O)NCCc2ccc(F)cc2)CC2(CCCC(COC(=O)NCc3cccc(C(F)(F)F)c3)O2)O1 (stereo not given in full) | 0.0516 | 0.116 (inactive) | 0.133 | -0.0652 | 0.193 | 0.702 | -0.363 | 0.267 | 0.208 | 0.401 | 0.158 | 0.637 | 0.145 | 0.563 | 1.19 | 0.617 | -0.0843 | 1.43 | 0.0337 | 0.0641 (inactive)
3 | CC(CCN1CCCc2nc(C)c(C)cc21)=NOC(C)CN1CCCCc2nc(C)c(C)cc21 (stereo not given) | -0.0931 | 1.62 (inactive) | 0.539 | 0.101 | 0.618 | 0.84 | 0.247 | 1.3 | 1.06 | 1.01 | 0.363 | 1.2 | 0.687 | 0.567 | 1.27 | 0.785 | 0.539 | 0.91 | 0.829 | -0.0922 (inactive)
4 | CC(C)=CCCC(C)=CCON=C1C[C@@H](O)[C@@H](O)[C@@H]2[C@@H]3C(=O)N(c4ccc(F)cc4F)C(=O)[C@@H]3CC[C@@H]12 | 0.572 | 0.262 (inactive) | 0.0459 | -0.14 | 0.29 | -0.217 | 0.233 | 0.51 | 1.38 | 0.339 | 0.0658 | -0.167 | 0.121 | 0.89 | 1.04 | 0.393 | -0.913 | 1.27 | 1.06 | 1.03 (inactive)
5 | O=C1[C@H]2[C@H]3[C@H](O)[C@H](O)CC(=NOC[C@@H](O)COCc4ccco4)[C@H]3CC[C@H]2C(=O)N1C[C@@H]1CCCO1 | -0.483 | 0.382 (inactive) | -0.0976 | -0.208 | -0.237 | -0.736 | -0.353 | 0.293 | 1.38 | -0.294 | 0.605 | 0.225 | -0.173 | -1.27 | 0.987 | 1.61 | -0.644 | 1.34 | -0.23 | 1.02 (inactive)
6 | CON=CC[C@@H]1C=C[C@H](OC(C)=O)[C@@H](COC(C)=O)O1 | -0.714 | 1.33 (inactive) | 0.287 | 0.0007 | 0.397 | 0.043 | 0.18 | -0.0499 | 0.679 | -0.32 | 0.0374 | -0.534 | 0.538 | -0.146 | 0.606 | 0.495 | 0.296 | 0.596 | 0.0389 | 0.218 (inactive)
7 | CO[C@H]1COC(=O)[C@@H](C)COC(=O)[C@H](COCc2ccccc2)NC(=O)CC=C[C@H]1C | -1.04 | 2.09 (inactive) | -0.0077 | -0.135 | -0.551 | -1.73 | -0.81 | -1.17 | 1.22 | -3.77 | -1.43 | -1.02 | -0.0555 | -0.785 | 1.36 | 1.21 | 0.844 | 1.09 | -0.841 | -0.949 (inactive)
8 | COC(=O)[C@H](C)NC(=O)CCC1CC(OC(=O)NCc2ccc3c(c2)OCO3)CC2(CCCC(COC(=O)NCC3CCCCC3)O2)O1 (stereo not given in full) | 0.569 | -0.0882 (inactive) | -0.0111 | -0.0947 | 0.234 | 1.19 | -0.111 | 1.29 | 0.435 | 1.05 | 0.807 | 1.16 | 0.408 | 0.52 | 0.533 | 0.77 | -0.00341 | 0.97 | 0.723 | 1.16 (inactive)
9 | CCN1C(=O)[C@H]2[C@H]3[C@H](O)[C@H](O)CC(=O)[C@@H]3CC[C@H]2C1=O | 0.4 | -0.141 (inactive) | -0.0377 | -0.179 | 0.0044 | 0.304 | 0.335 | 0.826 | 0.503 | 0.735 | 0.562 | 0.899 | -0.049 | 0.583 | 0.468 | 0.226 | 1.39 | 0.547 | 0.187 | -0.497 (inactive)
10 | CO[C@@H]1COC(=O)[C@@H]2CCCN2C(=O)[C@@H](C)COC(=O)CC=C[C@H]1C | 0.0417 | -0.235 (inactive) | -0.0362 | -0.14 | 0.299 | 0.148 | 0.0496 | 1.2 | 0.695 | 0.325 | 0.408 | 0.923 | -0.194 | 0.527 | 0.365 | 1.51 | -0.84 | 1.01 | -0.0639 | 1.48 (inactive)
11 | C#CCCCON=C1C[C@@H](O)[C@@H](O)[C@@H]2[C@@H]3C(=O)N(Cc4ccccc4)C(=O)[C@@H]3CC[C@@H]12 | 0.745 | 0.23 (inactive) | -0.03 | -0.178 | -0.103 | -0.0919 | -0.0209 | -0.492 | 0.0362 | -0.324 | 0.309 | -0.032 | 0.0147 | -0.691 | -0.0389 | 0.0054 | 0.477 | 0.19 | 0.249 | 0.807 (inactive)
